Test [1] in a line: small molecules captured by biotinylated probe aFSTL3 – biochemical, small-molecule microarray, fluorescence 635/667, stem cell growth factor project, primary screen (AID 1064).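 Further: measures binding of the biotinylated anti-FSTL3 antibody to printed compounds.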 To be noted: higher = more signal.
Test [2] is described as follows: binders from COS7 lysate, DM2A8 probe, primary screen, torsin A project, cell lysate, small-molecule microarray, fluorescence 635/667 (AID 1065). To be noted: higher = more signal, COS7 lysate expressing mutant human TOR1A.
The nature of test [3]: small molecules captured by biotinylated probe aFGF2 – biochemical, small-molecule microarray, fluorescence 635/667, stem cell growth factor project, primary screen (AID 1067).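 Further: measures binding of biotinylated aFGF2 protein to printed compounds on slides; z-score merges feature fluorescence and signal-to-noise across triplicate slides.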 To be noted: higher = more signal.
Test [4] is described as follows: small molecules captured by biotinylated probe aFGF10 – biochemical, small-molecule microarray, fluorescence 635/667, stem cell growth factor project, primary screen (AID 1071).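 Further: score merges 667 nm spot intensity and signal to noise from triplicate slides.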 To be noted: higher = more signal.
Test [5] addresses Neurogenic locus notch homolog protein 2 (Homo sapiens) (UniProt Q04721). The test can be described thus: small molecules binding Notch2 protein – biochemical, small-molecule microarray, 635 nm fluorescence, stem cell growth factors, primary screen (AID 1073). To be noted: higher = more signal.
Test [6] addresses Pro-neuregulin-1, membrane-bound isoform (Homo sapiens) (UniProt Q02297). The test can be described thus: small molecules binding neuregulin-1 protein – biochemical, small-molecule microarray, fluorescence 635/667, psychiatric disease protein project, primary screen (AID 1075).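 Further: score combines 667 nm spot fluorescence with signal to noise.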 Particulars: NRG1 binding, 635 nm fluorescence, higher = more signal.
The subject of test [7] is Neuregulin-1 EGF-like domain. The test can be described thus: small molecules binding NRG1 EGF domain – biochemical, small-molecule microarray, 635 nm fluorescence, primary screen (AID 1081).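 Further: binding of the protein to compounds printed on small-molecule microarray slides.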 To be noted: higher = more signal.
Test [8] in a line: FRG1 expression reporter modulators in myotubes – cell-based, C2C12 myotubes, firefly/Renilla luciferase, luminescence, FRG1 inhibition for FSHD, primary screen (AID 1084). To be noted: FRG1 promoter luciferase, higher = more signal, called active from +8 up or from −8 down.
Test [9] in a line: small molecules captured by biotinylated probe aFST – biochemical, small-molecule microarray, fluorescence 635/667, stem cell growth factor project, primary screen (AID 1086).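 Further: score merges 667 nm fluorescence with signal-to-noise of each printed compound spot.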 Particulars: higher = more signal.
Test [10] can be described thus: binders of probe aHhip on microarray, primary screen, stem cell growth factor project, biochemical, small-molecule microarray, fluorescence 635/667 (AID 1087).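 Further: score merges spot fluorescence at 667nm with spot signal to noise ratio.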 To be noted: higher = more signal.
For test [11], the system named is PRMT1 (protein arginine N-methyltransferase 1). The test can be described thus: small molecules binding arginine methyltransferase PRMT1 – biochemical, small-molecule microarray, 635 nm fluorescence, primary screen (AID 1088).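 Further: binding of Prmt1 protein to compounds spotted on small-molecule microarray slides.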 Particulars: higher = more signal.
Test [12] is described as follows: growth effects on S. cerevisiae YJM789 – YJM789 clinical isolate, OD600, 24 h, basal, primary screen (AID 1089).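 Further: growth of clinical yeast isolate S. cerevisiae YJM 789 seeded 1000 cells per well; test concentration not given here.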 To be noted: higher = more signal, called active from +8 up or from −8 down.
Test [13] is described as follows: S. pombe growth modifiers, basal conditions – strain 972, OD600, 24 h, no modulator, primary screen (AID 1090).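 Further: basal condition with compound alone and no growth modifier present; test concentration not given here.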 Particulars: S. pombe 972 growth, higher = more signal, called active from +8 up or from −8 down.
Test [14] can be described thus: budding yeast growth modifiers under rapamycin – strain BY4716, OD600, 96 h, primary screen (AID 1091). Further: test concentration not given here. To be noted: S. cerevisiae BY4716 + rapamycin, higher = more signal, called active from +8 up or from −8 down.
In test [15] the target is Torsin-1A-interacting protein 2 (Homo sapiens) (UniProt Q8NFQ8). The test can be described thus: small molecules binding lysate-expressed LULL1 – cell lysate, human LULL1 lysate, 635/667 nm fluorescence, primary screen (AID 1092).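 Further: score merges per-feature 667 nm fluorescence with signal-to-noise.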 To be noted: small-molecule microarray, hLULL1 lysate binding, 635 nm fluorescence; higher = more signal.
The nature of test [16]: optical density change of DRC41 E. coli – strain DRC41, OD650, 24 h, E. coli filamentation project, primary screen (AID 1093).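 Further: MC1000 strain lacking acrAB efflux and sulA so SOS filamentation is blocked; test concentration not given here.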 Particulars: E. coli DRC41 growth, higher = more signal, called active from +8 up or from −8 down.
The nature of test [17]: probe aLefty2 binding to arrayed compounds – biochemical, biotinylated probe, 635/667 nm fluorescence, primary screen (AID 1094).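 Further: score merges spot fluorescence near 667 nm with spot signal-to-noise ratio.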 To be noted: small-molecule microarray, higher = more signal.
Test [18] deals with Noggin (protein binding on small-molecule microarray). The test is described as follows: small molecules binding Noggin protein – biochemical, 635/667 nm fluorescence, primary screen (AID 1095).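 Further: score merges 667 nm feature fluorescence with signal to noise over triplicate slides.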 Particulars: 635 nm fluorescence, higher = more signal.
For test [19], the target named is Neurogenic locus notch homolog protein 3 (Homo sapiens) (UniProt Q9UM47). The test can be described thus: small molecules binding NOTCH3 protein – biochemical, 635/667 nm fluorescence, primary screen (AID 1096). Particulars: small-molecule microarray, 635 nm fluorescence, higher = more signal.
Neurogenic locus notch homolog protein 3 (Homo sapiens), sequence (Q9UM47 whole entry, looked up): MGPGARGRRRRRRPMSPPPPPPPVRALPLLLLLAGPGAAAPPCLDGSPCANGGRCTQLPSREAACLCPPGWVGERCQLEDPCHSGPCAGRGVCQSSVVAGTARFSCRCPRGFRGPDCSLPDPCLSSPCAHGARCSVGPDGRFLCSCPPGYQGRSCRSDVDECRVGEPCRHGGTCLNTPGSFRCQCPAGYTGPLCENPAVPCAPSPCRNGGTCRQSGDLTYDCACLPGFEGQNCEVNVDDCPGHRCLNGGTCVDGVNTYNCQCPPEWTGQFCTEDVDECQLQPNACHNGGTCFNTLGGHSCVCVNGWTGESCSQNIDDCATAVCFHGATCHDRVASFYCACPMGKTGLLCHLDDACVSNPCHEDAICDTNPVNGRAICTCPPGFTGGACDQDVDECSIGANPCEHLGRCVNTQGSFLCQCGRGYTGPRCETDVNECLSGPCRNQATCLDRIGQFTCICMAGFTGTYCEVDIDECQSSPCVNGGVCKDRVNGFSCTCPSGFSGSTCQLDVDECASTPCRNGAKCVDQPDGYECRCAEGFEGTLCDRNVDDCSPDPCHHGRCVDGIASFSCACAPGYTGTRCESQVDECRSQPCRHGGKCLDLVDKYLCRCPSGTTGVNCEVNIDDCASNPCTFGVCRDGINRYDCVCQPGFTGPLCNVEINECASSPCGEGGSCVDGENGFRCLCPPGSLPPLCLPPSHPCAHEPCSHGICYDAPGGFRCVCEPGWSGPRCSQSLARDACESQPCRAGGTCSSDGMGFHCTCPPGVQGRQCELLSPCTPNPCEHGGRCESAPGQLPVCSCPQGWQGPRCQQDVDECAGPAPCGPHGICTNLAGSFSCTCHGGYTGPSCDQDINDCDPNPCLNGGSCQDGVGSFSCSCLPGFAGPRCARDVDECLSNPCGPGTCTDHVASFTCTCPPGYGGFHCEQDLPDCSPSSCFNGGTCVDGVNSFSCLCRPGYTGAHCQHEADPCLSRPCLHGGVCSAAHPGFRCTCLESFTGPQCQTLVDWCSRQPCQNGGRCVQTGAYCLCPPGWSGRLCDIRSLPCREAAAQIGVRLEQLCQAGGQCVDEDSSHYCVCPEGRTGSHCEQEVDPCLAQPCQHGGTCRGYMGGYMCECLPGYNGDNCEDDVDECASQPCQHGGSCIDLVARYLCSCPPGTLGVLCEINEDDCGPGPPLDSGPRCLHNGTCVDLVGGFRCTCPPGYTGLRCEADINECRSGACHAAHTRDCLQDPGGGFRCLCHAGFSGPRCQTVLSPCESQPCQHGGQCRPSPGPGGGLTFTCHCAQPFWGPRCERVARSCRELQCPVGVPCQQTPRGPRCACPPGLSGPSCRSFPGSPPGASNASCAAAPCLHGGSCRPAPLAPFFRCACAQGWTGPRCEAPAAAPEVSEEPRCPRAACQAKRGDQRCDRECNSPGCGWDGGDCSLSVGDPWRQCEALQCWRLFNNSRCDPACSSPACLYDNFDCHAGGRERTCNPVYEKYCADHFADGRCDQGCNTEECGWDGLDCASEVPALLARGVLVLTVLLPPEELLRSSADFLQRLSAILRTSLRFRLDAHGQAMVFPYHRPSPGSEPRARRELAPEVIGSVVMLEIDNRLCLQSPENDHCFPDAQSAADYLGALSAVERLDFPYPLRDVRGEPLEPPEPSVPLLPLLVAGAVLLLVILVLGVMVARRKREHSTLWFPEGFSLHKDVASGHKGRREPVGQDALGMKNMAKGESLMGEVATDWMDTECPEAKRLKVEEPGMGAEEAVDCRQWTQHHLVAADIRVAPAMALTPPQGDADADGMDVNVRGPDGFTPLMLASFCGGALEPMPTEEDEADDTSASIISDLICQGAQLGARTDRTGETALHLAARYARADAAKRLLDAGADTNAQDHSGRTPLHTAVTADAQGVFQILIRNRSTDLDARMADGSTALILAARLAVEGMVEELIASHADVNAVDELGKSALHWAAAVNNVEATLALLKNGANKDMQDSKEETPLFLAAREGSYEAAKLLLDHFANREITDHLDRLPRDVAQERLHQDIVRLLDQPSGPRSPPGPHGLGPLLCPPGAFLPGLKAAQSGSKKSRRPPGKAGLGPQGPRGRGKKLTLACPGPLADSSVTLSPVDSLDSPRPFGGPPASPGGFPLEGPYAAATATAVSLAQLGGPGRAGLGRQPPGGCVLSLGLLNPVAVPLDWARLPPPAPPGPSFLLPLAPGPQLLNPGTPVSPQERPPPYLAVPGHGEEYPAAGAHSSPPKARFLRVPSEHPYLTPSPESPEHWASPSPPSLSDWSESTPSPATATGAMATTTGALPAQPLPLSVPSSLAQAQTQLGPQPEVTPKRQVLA
The nature of test [20]: probe aEGFR binding to arrayed compounds – biochemical, biotinylated probe, 635/667 nm fluorescence, primary screen (AID 1097).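 Further: probe is a biotinylated anti-EGFR antibody binding compounds printed on slides; score combines fluorescence near 667 nm and signal to noise of each spot.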 To be noted: small-molecule microarray, higher = more signal.

Molecules are shown by their SMILES. Active and inactive are the calls of the source.

Neurogenic locus notch homolog protein 2 (Homo sapiens), sequence (Q04721 whole entry, looked up, canonical isoform): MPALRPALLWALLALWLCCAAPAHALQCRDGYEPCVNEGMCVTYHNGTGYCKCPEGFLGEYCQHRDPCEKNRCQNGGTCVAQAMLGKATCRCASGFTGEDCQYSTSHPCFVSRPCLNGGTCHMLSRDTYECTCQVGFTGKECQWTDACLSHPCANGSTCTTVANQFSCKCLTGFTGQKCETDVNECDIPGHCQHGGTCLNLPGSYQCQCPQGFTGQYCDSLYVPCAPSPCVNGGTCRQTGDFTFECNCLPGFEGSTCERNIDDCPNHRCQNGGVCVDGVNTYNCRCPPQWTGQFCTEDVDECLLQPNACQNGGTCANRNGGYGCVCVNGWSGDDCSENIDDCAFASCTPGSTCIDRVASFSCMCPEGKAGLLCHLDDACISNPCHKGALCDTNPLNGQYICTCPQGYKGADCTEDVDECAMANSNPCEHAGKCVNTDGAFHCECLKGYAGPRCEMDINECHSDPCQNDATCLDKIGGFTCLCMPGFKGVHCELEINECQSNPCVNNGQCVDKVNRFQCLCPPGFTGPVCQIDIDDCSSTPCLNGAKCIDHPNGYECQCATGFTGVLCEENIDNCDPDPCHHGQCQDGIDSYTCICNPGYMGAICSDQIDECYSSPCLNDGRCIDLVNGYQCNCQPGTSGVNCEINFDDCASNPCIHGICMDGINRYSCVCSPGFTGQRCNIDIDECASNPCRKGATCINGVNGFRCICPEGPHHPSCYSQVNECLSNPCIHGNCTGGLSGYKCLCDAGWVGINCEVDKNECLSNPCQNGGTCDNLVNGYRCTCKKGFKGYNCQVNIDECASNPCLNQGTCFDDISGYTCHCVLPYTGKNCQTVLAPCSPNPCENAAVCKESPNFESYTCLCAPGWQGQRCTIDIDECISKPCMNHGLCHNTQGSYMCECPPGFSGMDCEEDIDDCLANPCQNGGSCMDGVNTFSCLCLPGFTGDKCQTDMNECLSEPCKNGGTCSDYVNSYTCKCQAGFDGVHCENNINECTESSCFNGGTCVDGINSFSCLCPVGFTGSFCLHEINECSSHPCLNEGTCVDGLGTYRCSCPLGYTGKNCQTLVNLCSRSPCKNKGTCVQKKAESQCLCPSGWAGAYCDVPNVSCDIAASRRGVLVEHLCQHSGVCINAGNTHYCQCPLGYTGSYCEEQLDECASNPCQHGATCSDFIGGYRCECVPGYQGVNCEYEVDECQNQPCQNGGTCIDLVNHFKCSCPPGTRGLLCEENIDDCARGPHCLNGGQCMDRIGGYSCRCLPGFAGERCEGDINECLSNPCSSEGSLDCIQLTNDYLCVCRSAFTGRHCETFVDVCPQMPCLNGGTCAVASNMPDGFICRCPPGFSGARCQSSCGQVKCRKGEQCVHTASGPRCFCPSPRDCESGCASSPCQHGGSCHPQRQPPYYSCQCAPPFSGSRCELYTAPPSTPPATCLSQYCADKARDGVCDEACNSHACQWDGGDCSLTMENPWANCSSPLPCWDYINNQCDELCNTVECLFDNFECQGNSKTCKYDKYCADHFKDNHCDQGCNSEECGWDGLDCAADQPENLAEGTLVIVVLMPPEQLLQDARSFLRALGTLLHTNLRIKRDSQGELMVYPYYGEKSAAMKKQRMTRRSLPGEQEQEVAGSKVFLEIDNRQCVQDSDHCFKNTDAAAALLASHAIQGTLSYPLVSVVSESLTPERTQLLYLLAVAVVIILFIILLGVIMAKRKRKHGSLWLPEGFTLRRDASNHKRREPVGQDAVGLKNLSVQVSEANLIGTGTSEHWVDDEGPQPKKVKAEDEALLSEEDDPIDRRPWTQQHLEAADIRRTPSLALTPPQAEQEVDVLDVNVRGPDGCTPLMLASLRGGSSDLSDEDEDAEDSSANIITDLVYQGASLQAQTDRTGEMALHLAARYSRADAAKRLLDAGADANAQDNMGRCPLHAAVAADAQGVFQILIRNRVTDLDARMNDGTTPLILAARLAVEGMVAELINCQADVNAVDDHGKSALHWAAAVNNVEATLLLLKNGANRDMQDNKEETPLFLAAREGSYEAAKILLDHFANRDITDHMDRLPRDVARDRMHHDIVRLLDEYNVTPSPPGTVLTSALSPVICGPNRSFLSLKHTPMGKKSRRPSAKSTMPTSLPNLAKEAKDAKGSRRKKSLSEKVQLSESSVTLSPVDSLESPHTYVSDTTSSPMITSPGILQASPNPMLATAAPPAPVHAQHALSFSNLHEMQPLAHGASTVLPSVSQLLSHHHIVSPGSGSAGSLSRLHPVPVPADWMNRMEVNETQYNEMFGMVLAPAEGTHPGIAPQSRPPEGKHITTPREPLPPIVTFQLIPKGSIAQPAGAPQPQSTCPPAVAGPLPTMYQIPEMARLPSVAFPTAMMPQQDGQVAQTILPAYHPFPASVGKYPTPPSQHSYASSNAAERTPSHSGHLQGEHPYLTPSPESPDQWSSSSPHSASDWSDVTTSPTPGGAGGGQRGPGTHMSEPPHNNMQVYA

As to `C=CCN1C(=O)[C@]2(O[C@H](CCO)[C@@H]([Si](C)(C)c3ccc(OC)cc3)[C@@H]2C)c2ccccc21`, the composite z-score in test [1] was -0.277; in [2] it was -0.313; in test [3], -0.144; in test [4] it was -0.314; in test [5] it was -0.599; in test [6] it was 0.174. Also, the composite z-score in test [7] was 0.122; in [9], -0.488; in test [10], -0.0933; in test [11], -0.539; in test [15], 0.602; in test [17], -0.0962. Further, the composite z-score in [18] was -0.788; in [19], -0.593; in [20], -0.178. Also, the z-score in [8] was -3.89 (inactive); in test [12], -2.75 (inactive); in test [13] it was -3.07 (inactive); in test [14], 5.72 (inactive); in test [16] it was -0.41 (inactive).

Turning to `Cc1ccccc1C(O)C1C=CC2C(=O)N(c3ccccc3)C(=O)C2N1Nc1ccccc1F` (stereo not given), the composite z-score in [1] turned out to be 0.397; in test [2], 0.0771; in test [3], 0.213; in test [4], 0.737; in test [5], 1.16; in [6], 2.15. Further, the composite z-score in [7] is 0.93; in test [9] it was 1.19; in test [10], -0.0994; in test [11], 1.16; in test [15], 3.41; in [17], 0.496. In addition, the composite z-score was -0.471 in test [18], 1.12 in test [19] and 0.0122 in test [20]. In addition, the z-score is -1.35 (inactive) in test [8]; 0.0769 (inactive) in test [12]; 0.592 (inactive) in [13]; 0.764 (inactive) in test [14]; -0.927 (inactive) in [16].

Turning to `COc1ccc(NN2C(C(O)c3ccc(OC)cc3)C=CC3C(=O)N(C4CCCCC4)C(=O)C32)cc1` (stereo not given), the composite z-score was -0.147 in test [1]; 0.191 in test [2]; -0.0131 in test [3]; 0.467 in test [4]; 1.18 in [5]; 1.29 in test [6]. The composite z-score is 0.978 in [7]; 0.775 in test [9]; -0.16 in test [10]; 1.43 in test [11]; 2.12 in [15]; 0.103 in [17]. In addition, the composite z-score in test [18] was determined as 0.157; in test [19], 1.08; in test [20], 0.21. Further, the z-score in [8] was 1.55 (inactive); in [12] it was -0.0924 (inactive); in [13], 1.01 (inactive); in [14], 0.365 (inactive); in test [16], 0.0447 (inactive).

With `C=C(COC)/C(=C/C[C@@H](OC(C)=O)c1ccccc1OCCO)c1cc(C(=O)OC)ccc1OC`, the composite z-score in [1] is 0.0503; in test [2] it was 0.377; in test [3] it was -0.116; in [4], 0.785; in [5] it was -0.216; in test [6] it was 1.48. Also, the composite z-score is 1.09 in test [7]; 0.0581 in test [9]; -0.374 in test [10]; 1.37 in [11]; 1.67 in [15]; -0.0873 in [17]. Besides, the composite z-score was 0.0363 in test [18], 0.455 in test [19] and -0.0141 in [20]. In addition, the z-score was -0.657 (inactive) in test [8]; 1.16 (inactive) in [12]; -0.145 (inactive) in test [13]; -0.167 (inactive) in [14]; 0.174 (inactive) in [16].

On to `CCCC=C(CCC)[C@@H](NC(=O)c1ccccc1)c1ccc(C(=O)OC)cc1`, for which the composite z-score in [1] is 0.0872; in test [2], 0.78; in test [3], 0.502; in test [4] it was 0.752; in test [5], 0.541; in test [6], -0.0843. Also, the composite z-score in test [7] worked out at 1.19; in [9] it was 1.01; in [10] it was 1.09; in test [11], 0.661; in [15], 2.56; in test [17], 0.688. Further, the figures for the composite z-score in test [18], in test [19] and in test [20] were 0.748, 0.997 and 0.23, respectively. The z-score in [8] was 3.19 (inactive); in test [12], -0.532 (inactive); in [13] it was -1.5 (inactive); in test [14] it was -0.938 (inactive); in test [16], 0.689 (inactive).

These data come from PubChem BioAssay.
